Reference: PubChem BioAssay AID1347081 (National Center for Advancing Translational Sciences (NCATS), 2019)
Records with an inconclusive call do not appear. A number with no mark means an inactive call. The source made the active and inactive calls. Calls follow the shape of the full dose curve.

Assay: qHTS for Inhibitors of the Functional Ribonucleoprotein Complex (vRNP) of Lassa (LASV) Arenavirus: Viability assay - alamar blue signal for LASV Confirmatory Screen
Conditions: LASV vRNP counter-screen cells; series mostly up to 53.9 µM; activity change, negative = decreased viability: at the top concentration

Q: For `Clc1nccc2c1ccc1ccccc12`, which “activity change, negative = decreased viability” value is on record?
A: -23.3%

Q: Which Potency does the source give for `CCCCCN=C(N)N/N=C/c1c[nH]c2ccc(OC)cc12` here?
A: 8.63 µM (active)

Q: Which Potency does the source give for `O=C1c2ccccc2-n2c1nc1ccccc1c2=O` here?
A: 3.85 µM (active)

Q: Which Potency does the source give for `C=C(C)[C@H]1Cc2c(ccc3c2O[C@@H]2COc4cc(OC)c(OC)cc4[C@@H]2C3=O)O1` here?
A: 0.193 µM (active)

Q: Which Potency does the source give for `S=C(NCc1ccc2c(c1)OCO2)N1CCN(c2ncnc3c2oc2ccccc23)CC1` here?
A: 8.85 µM (active)

Q: For `CCC1OC2(C)C(O)C(/C=C/C=C/C=C/c3oc(=O)cc(OC)c3C)OC1(C)C2OC(C)=O` (stereo not drawn), which Potency is on record?
A: 0.109 µM (active)

Q: For `CC(=O)OCC(=O)[C@@]12N=C(C)O[C@H]1C[C@H]1[C@@H]3CCC4=CC(=O)C=C[C@]4(C)[C@@H]3[C@@H](O)C[C@@]12C`, which “activity change, negative = decreased viability” value is on record?
A: -42.9%

Q: For `O=c1ccc2ccc(O)c(O)c2o1`, which “activity change, negative = decreased viability” value is on record?
A: -19.2%

Q: Which activity change, negative = decreased viability does the source give for `CCCCC[C@H](O)/C=C/C=C/C/C=C\CCCC(=O)O` here?
A: 20.4% [at 0.666 µM]

Q: For `CCc1cncnc1N1CCN(Cc2nc3ccc(C(F)(F)F)cc3[nH]2)CC1`, which Potency is on record?
A: 12.5 µM (active)

Q: Which Potency does the source give for `CNCCCC1c2ccccc2C=Cc2ccccc21` here?
A: 24.3 µM (active)

Q: Which “activity change, negative = decreased viability” value does the source give for `CC(O)C(O)[C@H]1CNc2nc(N)[nH]c(=O)c2N1` (stereo partly drawn) here?
A: 25.3%

Q: For `COc1cc2c(cc1OC)CC(=O)N(CCCN(C)C[C@H]1Cc3cc(OC)c(OC)cc31)CC2`, which “activity change, negative = decreased viability” value is on record?
A: 3.57%

Q: For `O=C(Nc1ccccc1)Nc1ccc(-c2ccc(C(=O)[C@H]3CCC[C@H]3C(=O)O)cc2)cc1`, which “activity change, negative = decreased viability” value is on record?
A: -29.7%

Q: Which Potency does the source give for `CC1=C(C)C(=O)C(CCCCC#CCCCC#CCO)=C(C)C1=O` here?
A: 24.3 µM (active)

Q: With `CCCCCC[C@H]1C(=O)O[C@H](C)[C@H](NC(=O)c2cccc(NC=O)c2O)C(=O)O[C@@H](C)[C@@H]1OC(=O)CC(C)C` as the compound, how does the Potency read?
A: 0.0544 µM (active)

Q: With `Cc1ncc([N+](=O)[O-])n1CC(C)O` (stereo not drawn) as the compound, how does the “activity change, negative = decreased viability” value read?
A: -11.4%

Q: Which “activity change, negative = decreased viability” value does the source give for `Cc1ccc2c(c1)C1CN(C)CCC1N2` (stereo not drawn) here?
A: -11.9% [at 19.4 µM]

Q: For `CCCCC/C(C=O)=C\c1ccccc1`, which “activity change, negative = decreased viability” value is on record?
A: 34%

Q: With `Cc1cc2c(C(C)C)c(O)c(O)c(C=O)c2c(O)c1-c1c(C)cc2c(C(C)C)c(O)c(O)c(C=O)c2c1O` as the compound, how does the Potency read?
A: 21.7 µM (active)

Q: With `Cc1cccc(-c2[nH]c(C(C)(C)C)nc2-c2ccc3c(c2)OCO3)n1` as the compound, how does the Potency read?
A: 4.85 µM (active)

Q: With `Nc1ccc([N+](=O)[O-])cc1O` as the compound, how does the Potency read?
A: 39.5 µM (active)

Q: Which Potency does the source give for `Cn1cc(-c2ccncc2)c(-c2ccc(OCc3ccc4ccccc4n3)cc2)n1` here?
A: 21.7 µM (active)
